# According to the supplement of paper PMC4022240:
# ± gives the standard deviation.
# T1: HaloTag-ATRX ADD domain (163-292)
# T1 chain: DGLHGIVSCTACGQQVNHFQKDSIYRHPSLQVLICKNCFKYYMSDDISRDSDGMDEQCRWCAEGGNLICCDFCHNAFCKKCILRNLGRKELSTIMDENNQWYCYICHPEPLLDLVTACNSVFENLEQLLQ
# Columns and labels:
# Experiment in all cases: peptide microarray binding signal (635 nm), min-max normalized on array (fraction of array maximum); higher = stronger binding
# [1] = target: T1, HaloTag-ATRX ADD domain (163-292)
# Summary of the method: (§1)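 Two probe formats were used for 1 h at 4°C: biotin-labelled HaloTag reader fusions (10 nM to 1 μM) with streptavidin-Alexa Fluor 647, and rabbit histone antibodies (1:10,000 to 1:2,000) with anti-rabbit Alexa 647. Both were applied to nitrocellulose arrays of histone 13-mer peptide–cellulose conjugates printed in triplicate with a Cy3 tracer and blocked overnight at 4°C. Signal was read at 635 nm and misprints at 532 nm on an Axon GenePix 4000B. Binding signal is expressed as the triplicate-spot mean intensity, min-max scaled for each library.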
# [2] = target: HaloTag-ING2 PHD (mouse Ing2 200-280)
# Summary of the method: as §1
# [3] = target: anti-H3K4me3 antibody ab8580
# Summary of the method: as §1
# [4] = target: anti-H3K9me3 antibody ab8898
# Summary of the method: as §1
# [5] = peptide region: H4 1-13, peptide modifications: H4R3me1, binder concentration: 1:2,000 dilution
# [6] = peptide region: H4 1-13, peptide modifications: H4R3me1, binder concentration: 1:10,000 dilution
# [7] = peptide region: H4 1-13, peptide modifications: H4K8ac, binder concentration: 1:2,000 dilution
# [8] = peptide region: H4 1-13, peptide modifications: H4K8ac, binder concentration: 1:10,000 dilution
# [9] = peptide region: H4 1-13, peptide modifications: H4R3cit, binder concentration: 1:2,000 dilution
# [10] = peptide region: H4 1-13, peptide modifications: H4R3cit, binder concentration: 1:10,000 dilution
# [11] = peptide region: H3 112-124, peptide modifications: H3R116me2a, binder concentration: 1:2,000 dilution
# [12] = peptide region: H3 112-124, peptide modifications: H3R116me2a, binder concentration: 1:10,000 dilution
# [13] = peptide region: H3 112-124, peptide modifications: H3K122me2, binder concentration: 1:2,000 dilution
# [14] = peptide region: H3 112-124, peptide modifications: H3K122me2, binder concentration: 1:10,000 dilution
# [15] = peptide region: H3 112-124, peptide modifications: H3K122ac, binder concentration: 1:2,000 dilution
# [16] = peptide region: H3 112-124, peptide modifications: H3K122ac, binder concentration: 1:10,000 dilution
# [17] = peptide region: H4 1-13, peptide modifications: H4R3me2s, binder concentration: 1:2,000 dilution
# [18] = peptide region: H4 1-13, peptide modifications: H4R3me2s, binder concentration: 1:10,000 dilution
# [19] = peptide region: H4 1-13, peptide modifications: H4R3me2a, binder concentration: 1:2,000 dilution
# [20] = peptide region: H4 1-13, peptide modifications: H4R3me2a, binder concentration: 1:10,000 dilution
# [21] = peptide region: H3 112-124, peptide modifications: H3K122me3, binder concentration: 1:2,000 dilution
# [22] = peptide region: H3 112-124, peptide modifications: H3K122me3, binder concentration: 1:10,000 dilution
# [23] = peptide region: H4 1-13, peptide modifications: H4K5ac H4K8ac, binder concentration: 1:2,000 dilution
# [24] = peptide region: H4 1-13, peptide modifications: H4K5ac H4K8ac, binder concentration: 1:10,000 dilution
binder,measurement,setting,value
SGRGKGGKGLGKG [H4 1-13 S G Rme G K G G K G L G K G],peptide microarray binding signal,"[1]; peptide region: H4 1-13, peptide modifications: H4R3me1, binder concentration: 50 nM",0.00483 ± 0.00013
same,peptide microarray binding signal,"[1]; peptide region: H4 1-13, peptide modifications: H4R3me1, binder concentration: 500 nM",0.00838 ± 0.0007
same,peptide microarray binding signal,"[2]; peptide region: H4 1-13, peptide modifications: H4R3me1, binder concentration: 10 nM",0.00477 ± 0.00017
same,peptide microarray binding signal,"[2]; peptide region: H4 1-13, peptide modifications: H4R3me1, binder concentration: 100 nM",0.0127 ± 0.0019
same,peptide microarray binding signal,[3]; [5],0.00125 ± 0.00022
same,peptide microarray binding signal,[3]; [6],0.0012 ± 1.2e-05
same,peptide microarray binding signal,[4]; [5],0.000544 ± 6.8e-05
same,peptide microarray binding signal,[4]; [6],0.00115 ± 2e-05
SGRGKGGKGLGKG [H4 1-13 S G R G K G G Kac G L G K G],peptide microarray binding signal,"[1]; peptide region: H4 1-13, peptide modifications: H4K8ac, binder concentration: 50 nM",0.00248 ± 2.9e-05
same,peptide microarray binding signal,"[1]; peptide region: H4 1-13, peptide modifications: H4K8ac, binder concentration: 500 nM",0.00481 ± 8.5e-05
same,peptide microarray binding signal,"[2]; peptide region: H4 1-13, peptide modifications: H4K8ac, binder concentration: 10 nM",0.002626 ± 1.5e-05
same,peptide microarray binding signal,"[2]; peptide region: H4 1-13, peptide modifications: H4K8ac, binder concentration: 100 nM",0.00546 ± 0.00011
same,peptide microarray binding signal,[3]; [7],0.000434 ± 1.2e-05
same,peptide microarray binding signal,[3]; [8],0.000628 ± 6.7e-06
same,peptide microarray binding signal,[4]; [7],9.06e-05 ± 3.5e-06
same,peptide microarray binding signal,[4]; [8],0.000346 ± 3.8e-06
SGRGKGGKGLGKG [H4 1-13 S G Rcit G K G G K G L G K G],peptide microarray binding signal,"[1]; peptide region: H4 1-13, peptide modifications: H4R3cit, binder concentration: 50 nM",0.00524 ± 0.00048
same,peptide microarray binding signal,"[1]; peptide region: H4 1-13, peptide modifications: H4R3cit, binder concentration: 500 nM",0.0149 ± 0.00041
same,peptide microarray binding signal,"[2]; peptide region: H4 1-13, peptide modifications: H4R3cit, binder concentration: 10 nM",0.00209 ± 0.00016
same,peptide microarray binding signal,"[2]; peptide region: H4 1-13, peptide modifications: H4R3cit, binder concentration: 100 nM",0.00468 ± 0.00014
same,peptide microarray binding signal,[3]; [9],0.00104 ± 0.00043
same,peptide microarray binding signal,[3]; [10],0.001997 ± 1.8e-05
same,peptide microarray binding signal,[4]; [9],0.00199 ± 3.7e-05
same,peptide microarray binding signal,[4]; [10],0.00161 ± 4.1e-05
IHAKRVTIMPKDI [H3 112-124 I H A K Rme2a V T I M P K D I],peptide microarray binding signal,"[1]; peptide region: H3 112-124, peptide modifications: H3R116me2a, binder concentration: 50 nM",0.00257 ± 3e-05
same,peptide microarray binding signal,"[1]; peptide region: H3 112-124, peptide modifications: H3R116me2a, binder concentration: 500 nM",0.00719 ± 0.00024
same,peptide microarray binding signal,"[2]; peptide region: H3 112-124, peptide modifications: H3R116me2a, binder concentration: 10 nM",0.00322 ± 3.5e-05
same,peptide microarray binding signal,"[2]; peptide region: H3 112-124, peptide modifications: H3R116me2a, binder concentration: 100 nM",0.007583 ± 5.2e-05
same,peptide microarray binding signal,[3]; [11],0.000396 ± 1.8e-05
same,peptide microarray binding signal,[3]; [12],0.000514 ± 1.1e-05
same,peptide microarray binding signal,[4]; [11],0.00154 ± 0.0003
same,peptide microarray binding signal,[4]; [12],0.00098
IHAKRVTIMPKDI [H3 112-124 I H A K R V T I M P Kme2 D I],peptide microarray binding signal,"[1]; peptide region: H3 112-124, peptide modifications: H3K122me2, binder concentration: 50 nM",0.0047 ± 8.8e-05
same,peptide microarray binding signal,"[1]; peptide region: H3 112-124, peptide modifications: H3K122me2, binder concentration: 500 nM",0.0148 ± 0.00039
same,peptide microarray binding signal,"[2]; peptide region: H3 112-124, peptide modifications: H3K122me2, binder concentration: 10 nM",0.00567 ± 0.00021
same,peptide microarray binding signal,"[2]; peptide region: H3 112-124, peptide modifications: H3K122me2, binder concentration: 100 nM",0.0168 ± 0.0034
same,peptide microarray binding signal,[3]; [13],0.000906 ± 6e-05
same,peptide microarray binding signal,[3]; [14],0.000799 ± 8.3e-06
same,peptide microarray binding signal,[4]; [13],0.00287 ± 0.00058
same,peptide microarray binding signal,[4]; [14],0.00121 ± 2.4e-05
IHAKRVTIMPKDI [H3 112-124 I H A K R V T I M P Kac D I],peptide microarray binding signal,"[1]; peptide region: H3 112-124, peptide modifications: H3K122ac, binder concentration: 50 nM",0.002508 ± 1.9e-05
same,peptide microarray binding signal,"[1]; peptide region: H3 112-124, peptide modifications: H3K122ac, binder concentration: 500 nM",0.00729 ± 0.0012
same,peptide microarray binding signal,"[2]; peptide region: H3 112-124, peptide modifications: H3K122ac, binder concentration: 10 nM",0.00328 ± 0.00025
same,peptide microarray binding signal,"[2]; peptide region: H3 112-124, peptide modifications: H3K122ac, binder concentration: 100 nM",0.00475 ± 0.0007
same,peptide microarray binding signal,[3]; [15],0.00113 ± 0.00025
same,peptide microarray binding signal,[3]; [16],0.00137 ± 0.00013
same,peptide microarray binding signal,[4]; [15],0.000483 ± 2.4e-05
same,peptide microarray binding signal,[4]; [16],0.000692 ± 7.3e-06
SGRGKGGKGLGKG [H4 1-13 S G Rme2s G K G G K G L G K G],peptide microarray binding signal,"[1]; peptide region: H4 1-13, peptide modifications: H4R3me2s, binder concentration: 50 nM",0.00304 ± 5.1e-05
same,peptide microarray binding signal,"[1]; peptide region: H4 1-13, peptide modifications: H4R3me2s, binder concentration: 500 nM",0.0107 ± 0.0019
same,peptide microarray binding signal,"[2]; peptide region: H4 1-13, peptide modifications: H4R3me2s, binder concentration: 10 nM",0.00161 ± 0.00016
same,peptide microarray binding signal,"[2]; peptide region: H4 1-13, peptide modifications: H4R3me2s, binder concentration: 100 nM",0.00468 ± 0.0011
same,peptide microarray binding signal,[3]; [17],0.000227 ± 2.2e-05
same,peptide microarray binding signal,[3]; [18],0.00097 ± 4.3e-05
same,peptide microarray binding signal,[4]; [17],0.000317 ± 3.5e-05
same,peptide microarray binding signal,[4]; [18],0.000461
SGRGKGGKGLGKG [H4 1-13 S G Rme2a G K G G K G L G K G],peptide microarray binding signal,"[1]; peptide region: H4 1-13, peptide modifications: H4R3me2a, binder concentration: 50 nM",0.0021 ± 9.6e-06
same,peptide microarray binding signal,"[1]; peptide region: H4 1-13, peptide modifications: H4R3me2a, binder concentration: 500 nM",0.00305 ± 6.3e-05
same,peptide microarray binding signal,"[2]; peptide region: H4 1-13, peptide modifications: H4R3me2a, binder concentration: 10 nM",0.00269 ± 4e-05
same,peptide microarray binding signal,"[2]; peptide region: H4 1-13, peptide modifications: H4R3me2a, binder concentration: 100 nM",0.00404 ± 9.1e-05
same,peptide microarray binding signal,[3]; [19],0.000227 ± 4.2e-06
same,peptide microarray binding signal,[3]; [20],0.000856 ± 2.3e-05
same,peptide microarray binding signal,[4]; [19],1.51e-05 ± 1.7e-07
same,peptide microarray binding signal,[4]; [20],0.000577 ± 1.2e-05
IHAKRVTIMPKDI [H3 112-124 I H A K R V T I M P Kme3 D I],peptide microarray binding signal,"[1]; peptide region: H3 112-124, peptide modifications: H3K122me3, binder concentration: 50 nM",0.00423 ± 4.3e-05
same,peptide microarray binding signal,"[1]; peptide region: H3 112-124, peptide modifications: H3K122me3, binder concentration: 500 nM",0.0122 ± 0.00089
same,peptide microarray binding signal,"[2]; peptide region: H3 112-124, peptide modifications: H3K122me3, binder concentration: 10 nM",0.00489 ± 0.00015
same,peptide microarray binding signal,"[2]; peptide region: H3 112-124, peptide modifications: H3K122me3, binder concentration: 100 nM",0.0106 ± 0.00081
same,peptide microarray binding signal,[3]; [21],0.000868 ± 3.3e-05
same,peptide microarray binding signal,[3]; [22],0.00126 ± 7.5e-05
same,peptide microarray binding signal,[4]; [21],0.0125 ± 0.002
same,peptide microarray binding signal,[4]; [22],0.00381 ± 0.00041
SGRGKGGKGLGKG [H4 1-13 S G R G Kac G G Kac G L G K G],peptide microarray binding signal,"[1]; peptide region: H4 1-13, peptide modifications: H4K5ac H4K8ac, binder concentration: 50 nM",0.00737 ± 0.00034
same,peptide microarray binding signal,"[1]; peptide region: H4 1-13, peptide modifications: H4K5ac H4K8ac, binder concentration: 500 nM",0.0151 ± 0.00043
same,peptide microarray binding signal,"[2]; peptide region: H4 1-13, peptide modifications: H4K5ac H4K8ac, binder concentration: 10 nM",0.00746 ± 6.7e-05
same,peptide microarray binding signal,"[2]; peptide region: H4 1-13, peptide modifications: H4K5ac H4K8ac, binder concentration: 100 nM",0.0206 ± 0.0023
same,peptide microarray binding signal,[3]; [23],0.00177 ± 8.8e-05
same,peptide microarray binding signal,[3]; [24],0.00285 ± 8.8e-05
same,peptide microarray binding signal,[4]; [23],0.00068 ± 7.5e-05
same,peptide microarray binding signal,[4]; [24],0.00156 ± 5.5e-05
